About 83,000 compounds went through this panel and 20% of them were active in at least one assay; those are over-represented in the sample as a whole.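 The endpoint reported here, percent growth, reads 100 for growth as untreated, 0 for no net growth and -100 for all cells dead.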 Active and inactive are the calls of the source. Rule for the calls: active = growth percent below 10; inactive = the rest.
Columns and labels:
Assay in all cases: NCI-60 one-dose screen, 48 h (100 = growth as untreated, 0 = no growth, -100 = all killed)
SR leukemia = settings: 10 µM unless noted
RPMI-8226 leukemia = settings: 10 µM unless noted
OVCAR-8 ovarian = settings: 10 µM unless noted
OVCAR-5 ovarian = settings: 10 µM unless noted
OVCAR-4 ovarian = settings: 10 µM unless noted
SK-OV-3 ovarian = settings: 10 µM unless noted
IGROV1 ovarian = settings: 10 µM unless noted
OVCAR-3 ovarian = settings: 10 µM unless noted
NCI/ADR-RES ovarian = settings: 10 µM unless noted
BT-549 breast = settings: 10 µM unless noted
MDA-MB-435 melanoma = settings: 10 µM unless noted
SW-620 colon = settings: 10 µM unless noted
MCF7 breast = settings: 10 µM unless noted
HCT-116 colon = settings: 10 µM unless noted
HCC-2998 colon = settings: 10 µM
KM12 colon = settings: 10 µM unless noted
T-47D breast = settings: 10 µM unless noted

Measured: growth

CCN1CCN(CCCN(C[C@H]2Cc3ccccc3CN2)[C@H]2CCCc3cccnc32)CC1
inactive: SR leukemia 53.6% | RPMI-8226 leukemia 81.8% | OVCAR-8 ovarian 85.3% | OVCAR-5 ovarian 92.7% | OVCAR-4 ovarian 89.5% | SK-OV-3 ovarian 89.4% | IGROV1 ovarian 94.5% | OVCAR-3 ovarian 84.2% | NCI/ADR-RES ovarian 92.1% | BT-549 breast 79.7% | MDA-MB-435 melanoma 105% | SW-620 colon 89.6% | MCF7 breast 100% | HCT-116 colon 76.4% | HCC-2998 colon 102% | KM12 colon 87.1%

COc1cc2nccc(Oc3ccc(NC(=O)C4(C(=O)Nc5ccc(F)cc5)CC4)cc3)c2cc1OC
active: SR leukemia 0.0186% | OVCAR-5 ovarian 9.6% | SK-OV-3 ovarian -15.1% | IGROV1 ovarian -15.9% | T-47D breast -14% | MDA-MB-435 melanoma 8.75% | SW-620 colon -27.3% | KM12 colon 7.5%
inactive: RPMI-8226 leukemia 26.4% | OVCAR-8 ovarian 19.8% | OVCAR-4 ovarian 26.3% | OVCAR-3 ovarian 41.2% | NCI/ADR-RES ovarian 13.8% | BT-549 breast 32.8% | MCF7 breast 15.6% | HCC-2998 colon 30.5%

COc1ccc(-c2ccc3c(N4CCOC[C@@H]4C)nc(N4CCOC[C@@H]4C)nc3n2)cc1CO
active: SR leukemia 9% | RPMI-8226 leukemia 4.83% | OVCAR-8 ovarian -3.37% | OVCAR-5 ovarian 7.09% | OVCAR-4 ovarian -26% | SK-OV-3 ovarian -33.7% | IGROV1 ovarian -33.2% | NCI/ADR-RES ovarian -1.68% | T-47D breast -35% | MDA-MB-435 melanoma -14.1% | SW-620 colon 8.32% | MCF7 breast 5.12%
inactive: OVCAR-3 ovarian 13% | HCT-116 colon 21.9% | HCC-2998 colon 10.3% | KM12 colon 13.1%

Cc1c(NC(=O)OC[C@@H]2COCCN2)cn2ncnc(Nc3ccc4c(cnn4Cc4cccc(F)c4)c3)c12
active: SR leukemia -4.38% | RPMI-8226 leukemia 5.44% | OVCAR-8 ovarian -4.01% | OVCAR-5 ovarian 7.38% | SK-OV-3 ovarian -9.89% | IGROV1 ovarian -4.73% | T-47D breast -16.7% | MDA-MB-435 melanoma 2.07% | SW-620 colon 1.74% | MCF7 breast 1.5% | HCT-116 colon 0.842% | HCC-2998 colon 3.83% | KM12 colon 8.03%
inactive: OVCAR-4 ovarian 24% | OVCAR-3 ovarian 12.8% | NCI/ADR-RES ovarian 19.8%

CCc1cnn2c(NCc3ccc[n+]([O-])c3)cc(N3CCCC[C@H]3CCO)nc12
inactive: OVCAR-3 ovarian 12.3%
active: SR leukemia -17.3% | RPMI-8226 leukemia -16.2% | OVCAR-8 ovarian -6.3% | OVCAR-5 ovarian 4.89% | OVCAR-4 ovarian -9.21% | SK-OV-3 ovarian -17.8% | IGROV1 ovarian 5.6% | NCI/ADR-RES ovarian -0.875% | T-47D breast -16.9% | MDA-MB-435 melanoma -35.4% | SW-620 colon -4.01% | MCF7 breast 1.85% | HCT-116 colon 1.22% | HCC-2998 colon -37.3% | KM12 colon 1.55%

COc1ccc2c(c1)cn1c3ccc(O)cc3nc(N)c21
active: SR leukemia 3.65% | SK-OV-3 ovarian 5.03% | NCI/ADR-RES ovarian -0.794% | MDA-MB-435 melanoma -16.6%
inactive: RPMI-8226 leukemia 25.4% | OVCAR-8 ovarian 28.1% | OVCAR-5 ovarian 38.3% | OVCAR-4 ovarian 37.7% | IGROV1 ovarian 17.4% | OVCAR-3 ovarian 43% | T-47D breast 37.3% | SW-620 colon 26.8% | MCF7 breast 17.2% | HCT-116 colon 18% | HCC-2998 colon 22.5% | KM12 colon 27.1%

CCn1cc(-c2ccnc3[nH]c(-c4cccc(CN(C)C)c4)cc23)c(-c2ccc(NC(=O)N(C)C)cc2)n1
active: SR leukemia -15.8% | RPMI-8226 leukemia 3% | SK-OV-3 ovarian -0.688% | SW-620 colon 2.66% | HCT-116 colon 8.47%
inactive: OVCAR-8 ovarian 24.9% | OVCAR-5 ovarian 24.5% | OVCAR-4 ovarian 41.1% | IGROV1 ovarian 26.3% | OVCAR-3 ovarian 48.1% | NCI/ADR-RES ovarian 72.4% | T-47D breast 58% | MDA-MB-435 melanoma 51.3% | MCF7 breast 16.1% | HCC-2998 colon 60% | KM12 colon 11.1%

Cc1cc(C(=O)Nc2cc(Oc3ccc4nc(NC(=O)C5CC5)cn4n3)ccc2C)n(C)n1
active: HCC-2998 colon 2.16%
inactive: SR leukemia 29.5% | RPMI-8226 leukemia 48.6% | OVCAR-8 ovarian 30.2% | OVCAR-5 ovarian 11.6% | OVCAR-4 ovarian 49% | SK-OV-3 ovarian 17.9% | IGROV1 ovarian 12% | OVCAR-3 ovarian 52.8% | NCI/ADR-RES ovarian 60.2% | T-47D breast 53.4% | BT-549 breast 30.1% | MDA-MB-435 melanoma 34.3% | SW-620 colon 15.2% | MCF7 breast 33.7% | KM12 colon 12.2%

COc1ccc(Cl)c(Nc2nc3ccccc3nc2NS(=O)(=O)c2cccc(NC(=O)C(C)(C)N)c2)c1
inactive: SR leukemia 54.9% | RPMI-8226 leukemia 51.5% | OVCAR-8 ovarian 53.3% | OVCAR-5 ovarian 45.7% | OVCAR-4 ovarian 68% | OVCAR-3 ovarian 36.9% | NCI/ADR-RES ovarian 52.6% | MDA-MB-435 melanoma 53.5% | SW-620 colon 65.7% | MCF7 breast 20.3% | HCT-116 colon 47% | HCC-2998 colon 54.8% | KM12 colon 53.1%
active: SK-OV-3 ovarian 4.52% | IGROV1 ovarian -16.9% | T-47D breast -19.8%

— PubChem BioAssay (NCI)
